Test results as given in the supplement of paper PMC6555819.

What follows are sequences tested on RXRa homodimer (NR concentration 180 nM) (assay: PBM binding z-score (relative to random genomic background probes); higher = stronger binding; sequences stand for … in GC…GCGATTGACAGCGTAGAATGAAGG).
Summary of the method: (§1)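 Regression normalization was applied to scanned fluorescence from custom Agilent 4×180K protein-binding microarrays. Before scanning, arrays were incubated 1 h with ligand-free nuclear receptor dimers, and binding was detected with antibodies against each partner (one per run). Binding z-scores use the random background probes as reference.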
For ACAGACAGGTGAGTGAAGCTAACTCAGCTGGACG, the PBM binding z-score was -0.0844. Sequence AGTCAAAGTTCATCTATGTAACGTAAGATATGCT has a PBM binding z-score of 4.74. ATCTCTAGGTAAAAGTTCAGTGCATCCCGAGGAT gave a PBM binding z-score of 1.49. Sequence ATCTCTAGGTAAAGTTAGTTCAGTGAATGCAAAT has a PBM binding z-score of 0.331. With GCGACTGGGGCAAAGCAGGTGACCATAAGGTTGG the PBM binding z-score was 0.188. For TCTTGAAGATCAAAGGTTAAGAAAGCCGAAGCCT, the PBM binding z-score was 3.74. TCTAGCAGGCCGGAGGGTCACTCAAGAGGTACGG showed a PBM binding z-score of 2.13. For CTACCAATGTGAACAAGGTCGTTGATTACTATTC, the PBM binding z-score was 1.08. Sequence GCTATTAGCTGAAAGGGCAACCGAATGATTCTCG has a PBM binding z-score of 0.703. Work on CGAACTAGGTCAAGGACAGCGAATCTCCGCACGC yielded a PBM binding z-score of 2.63. Work on CCTACTGGGCCCTCAGGTCATTGATATCAACGTT yielded a PBM binding z-score of 0.755. CATACAGGGTCAACTAGGCCAGAGTAGGGACGGC was tested, and the PBM binding z-score was 6.54. GTACCAAGGTGAAAAGGTCGTTGATGAGTAGGCG was tested, and the PBM binding z-score was 3.57. With CGTCCAAGGTCATAGGAGGTAAGTGAAGACAGAT the PBM binding z-score was 5.29. Sequence CGAACTAGGTCATCCAGGAAAGTGAATACATTGA has a PBM binding z-score of 3.11. In the case of TCTAGATGGTCACGGAGGTCACACACGACGGGTA, the PBM binding z-score is reported as 5.34. GGAACGAGGGCAAAGTTGATAGTATCTGTCGACG gave a PBM binding z-score of 1.68. TCTTGTAGATCAACAGGAGGTTAAGAAGGATCGA gave a PBM binding z-score of 1.09. TCTTGTAGATCAAAGGTTCAGAAAGCCGAAGCCT showed a PBM binding z-score of 1.29. With CGTCCAAAGTCAGCAGGTCAGTGAAAGCGACGTG the PBM binding z-score was 0.851. Sequence CCTTACGGGTCAACGTTATAGCACGGGTGGTACG has a PBM binding z-score of 5.03. With TATGCAGGGTCAAAGGCCAGAGTACGAATGTCGA the PBM binding z-score was 6.81. With TCATGTAGGTAATACAGGTGAAAGTCGGCATCTA the PBM binding z-score was 0.579. CAAACTAGGTCAAAGTCAAAGTCGGTTTGTGCCA gave a PBM binding z-score of 3.11. TCGAGTAGGATAGTCGGGGCATTCAGCCAACATA showed a PBM binding z-score of -0.289. Work on GCTCAGAGGACAAGGTCAGAGCTTTGTCCGTAGA yielded a PBM binding z-score of 2.64. TCTACTAGGTCAACGATGGTCAGCTAATCTGCTA showed a PBM binding z-score of 3.07. With TCTCGGAGGACACGAAGGTCACAGCTTTCCAGAG the PBM binding z-score was 3.74. CGAACGAGGGCATGATTTGATAGCAAATGCCGAT gave a PBM binding z-score of 0.631. Sequence TCAATTAGTTGAAGGGCAACCGACGAGTCCGTTT has a PBM binding z-score of 0.562. AGTCAAAGTTCATCTAGGTAACGTGAGATATGCT gave a PBM binding z-score of 4.89. CGTCCTAGGTCAGCAGGTCAGTGAAAGCGACGTG showed a PBM binding z-score of 3.21. In the case of CAGACTAGGTCACCGGAAGGTCAAAGTCCGCATG, the PBM binding z-score is reported as 6.56. TCGAGTAGGTTACCAATGTGGCATTCAGCTTTCT gave a PBM binding z-score of 0.375. With TCATATAGGTAATACAGGTGGAAGTCGGCATCTA the PBM binding z-score was 1.31. Sequence TCTAGCAGGCCAGAGGGTCACTTAAGAGGTACGG has a PBM binding z-score of 2.36. TGAATGAGGCTATAAGATCAGGGAACGTTGCAAA was tested, and the PBM binding z-score was -0.0491. For CCTGCTAGGTCATGGTTAGCTAATCTACAGTATG, the PBM binding z-score was 2.52. GCGACTGGGGCAAAGCAGGATACCATAAGGTTGG was tested, and the PBM binding z-score was 0.0149. Work on TCTCGGAGGGCACGAAAGGTCAGAGCTCGACATC yielded a PBM binding z-score of 5.58.

These sequences were tested on THRa:RXRa (NR concentration 90 nM, RXRa partner concentration 90 nM) in the same assay as above.
Summary of the method: as §1
Work on ACAGACAGGTGAGTGAAGCTAACTCAGCTGGACG yielded a PBM binding z-score of -0.381. AGTCAAAGTTCATCTATGTAACGTAAGATATGCT was tested, and the PBM binding z-score was 1.92. ATCTCTAGGTAAAAGTTCAGTGCATCCCGAGGAT was tested, and the PBM binding z-score was 1.43. With ATCTCTAGGTAAAGTTAGTTCAGTGAATGCAAAT the PBM binding z-score was 1.94. Sequence GCGACTGGGGCAAAGCAGGTGACCATAAGGTTGG has a PBM binding z-score of 2.88. TCTTGAAGATCAAAGGTTAAGAAAGCCGAAGCCT was tested, and the PBM binding z-score was 1.37. TCTAGCAGGCCGGAGGGTCACTCAAGAGGTACGG gave a PBM binding z-score of 1.44. For CTACCAATGTGAACAAGGTCGTTGATTACTATTC, the PBM binding z-score was 2.17. For GCTATTAGCTGAAAGGGCAACCGAATGATTCTCG, the PBM binding z-score was 0.363. Sequence CGAACTAGGTCAAGGACAGCGAATCTCCGCACGC has a PBM binding z-score of 3.17. CCTACTGGGCCCTCAGGTCATTGATATCAACGTT was tested, and the PBM binding z-score was 3. Sequence CATACAGGGTCAACTAGGCCAGAGTAGGGACGGC has a PBM binding z-score of 3.74. Work on GTACCAAGGTGAAAAGGTCGTTGATGAGTAGGCG yielded a PBM binding z-score of 2.58. Work on CGTCCAAGGTCATAGGAGGTAAGTGAAGACAGAT yielded a PBM binding z-score of 4.6. For CGAACTAGGTCATCCAGGAAAGTGAATACATTGA, the PBM binding z-score was 2.77. With TCTAGATGGTCACGGAGGTCACACACGACGGGTA the PBM binding z-score was 3.85. With GGAACGAGGGCAAAGTTGATAGTATCTGTCGACG the PBM binding z-score was 1.36. Work on TCTTGTAGATCAACAGGAGGTTAAGAAGGATCGA yielded a PBM binding z-score of 0.94. Sequence TCTTGTAGATCAAAGGTTCAGAAAGCCGAAGCCT has a PBM binding z-score of 0.166. CGTCCAAAGTCAGCAGGTCAGTGAAAGCGACGTG was tested, and the PBM binding z-score was 1.05. CCTTACGGGTCAACGTTATAGCACGGGTGGTACG showed a PBM binding z-score of 2.36. With TATGCAGGGTCAAAGGCCAGAGTACGAATGTCGA the PBM binding z-score was 3.45. Sequence TCATGTAGGTAATACAGGTGAAAGTCGGCATCTA has a PBM binding z-score of 0.531. In the case of CAAACTAGGTCAAAGTCAAAGTCGGTTTGTGCCA, the PBM binding z-score is reported as 2.81. Sequence TCGAGTAGGATAGTCGGGGCATTCAGCCAACATA has a PBM binding z-score of 0.0302. For GCTCAGAGGACAAGGTCAGAGCTTTGTCCGTAGA, the PBM binding z-score was 3.08. TCTACTAGGTCAACGATGGTCAGCTAATCTGCTA showed a PBM binding z-score of 3.2. TCTCGGAGGACACGAAGGTCACAGCTTTCCAGAG gave a PBM binding z-score of 3.86. CGAACGAGGGCATGATTTGATAGCAAATGCCGAT gave a PBM binding z-score of 0.985. TCAATTAGTTGAAGGGCAACCGACGAGTCCGTTT was tested, and the PBM binding z-score was 0.164. For AGTCAAAGTTCATCTAGGTAACGTGAGATATGCT, the PBM binding z-score was 3.05. With CGTCCTAGGTCAGCAGGTCAGTGAAAGCGACGTG the PBM binding z-score was 2.88. CAGACTAGGTCACCGGAAGGTCAAAGTCCGCATG was tested, and the PBM binding z-score was 4.37. For TCGAGTAGGTTACCAATGTGGCATTCAGCTTTCT, the PBM binding z-score was 0.00485. Work on TCATATAGGTAATACAGGTGGAAGTCGGCATCTA yielded a PBM binding z-score of 0.353. TCTAGCAGGCCAGAGGGTCACTTAAGAGGTACGG showed a PBM binding z-score of 1.53. For TGAATGAGGCTATAAGATCAGGGAACGTTGCAAA, the PBM binding z-score was -0.134. Work on CCTGCTAGGTCATGGTTAGCTAATCTACAGTATG yielded a PBM binding z-score of 2.99. Sequence GCGACTGGGGCAAAGCAGGATACCATAAGGTTGG has a PBM binding z-score of 2.27. TCTCGGAGGGCACGAAAGGTCAGAGCTCGACATC showed a PBM binding z-score of 4.4.
